Data as given in PubChem BioAssay (NCI).
This is part of a sample that, as a whole, favours compounds with a hit. Of some 83,000 tested, about 20% had one in any assay.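 Cell lines were cultured in 96-well plates, exposed to a single compound concentration, and assessed for percent growth 48 hours later.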 A number with no mark means an inactive call. Activity calls are given as the source filed them. The calls were made as follows: active = growth percent below 10; inactive = the rest.

Experiments:
Assay in all cases: NCI-60 one-dose screen, 48 h (100 = growth as untreated, 0 = no growth, -100 = all killed)
Details in all cases: 10 µM unless noted
SR leukemia = test system: SR leukemia
RPMI-8226 leukemia = test system: RPMI-8226 leukemia
OVCAR-8 ovarian = test system: OVCAR-8 ovarian
OVCAR-5 ovarian = test system: OVCAR-5 ovarian
OVCAR-4 ovarian = test system: OVCAR-4 ovarian
SK-OV-3 ovarian = test system: SK-OV-3 ovarian
IGROV1 ovarian = test system: IGROV1 ovarian
OVCAR-3 ovarian = test system: OVCAR-3 ovarian
HS 578T breast = test system: HS 578T breast
NCI/ADR-RES ovarian = test system: NCI/ADR-RES ovarian
T-47D breast = test system: T-47D breast
BT-549 breast = test system: BT-549 breast
MDA-MB-435 melanoma = test system: MDA-MB-435 melanoma
SW-620 colon = test system: SW-620 colon
MCF7 breast = test system: MCF7 breast
HCT-116 colon = test system: HCT-116 colon
HCC-2998 colon = test system: HCC-2998 colon
KM12 colon = test system: KM12 colon

CC1(C)CC(=O)C2=C(C1)OC(C(=O)c1ccccc1)C2c1cccc(Oc2ccccc2)c1 (stereo not drawn)
growth (SR leukemia): 26.2% | growth (RPMI-8226 leukemia): 34.6% | growth (OVCAR-8 ovarian): 48.5% | growth (OVCAR-5 ovarian): 88.7% | growth (OVCAR-4 ovarian): 28.6% | growth (SK-OV-3 ovarian): 64% | growth (IGROV1 ovarian): 89.5% | growth (OVCAR-3 ovarian): 64.2% | growth (HS 578T breast): 68.4% | growth (NCI/ADR-RES ovarian): 38.3% | growth (T-47D breast): 5.71% (active) | growth (BT-549 breast): 40.1% | growth (MDA-MB-435 melanoma): 44.5% | growth (SW-620 colon): 54.2% | growth (MCF7 breast): 28.5% | growth (HCT-116 colon): 33.8% | growth (HCC-2998 colon): 71.9% | growth (KM12 colon): 37.7%

O=C(/C=C/C12c3ccccc3C(c3ccccc31)C1C(=O)NC(=O)C12)c1cccs1 (stereo not drawn)
growth (SR leukemia): 20.3% | growth (RPMI-8226 leukemia): 1.76% (active) | growth (OVCAR-8 ovarian): 18.4% | growth (OVCAR-5 ovarian): 48% | growth (OVCAR-4 ovarian): 60% | growth (SK-OV-3 ovarian): 59.1% | growth (IGROV1 ovarian): 37% | growth (OVCAR-3 ovarian): -0.389% (active) | growth (HS 578T breast): 36.2% | growth (NCI/ADR-RES ovarian): 26.6% | growth (T-47D breast): 39.9% | growth (BT-549 breast): 33.5% | growth (MDA-MB-435 melanoma): 4.93% (active) | growth (SW-620 colon): 27.1% | growth (MCF7 breast): 14.2% | growth (HCT-116 colon): 14.4% | growth (HCC-2998 colon): 99.4% | growth (KM12 colon): 22.6%

O=C1NCCN1/N=C/c1c(Cl)n(Cc2ccc(Cl)cc2)c2ccccc12
growth (SR leukemia): 78.4% | growth (RPMI-8226 leukemia): 82.6% | growth (OVCAR-8 ovarian): 78.7% | growth (OVCAR-5 ovarian): 96.8% | growth (OVCAR-4 ovarian): 79.1% | growth (SK-OV-3 ovarian): 146% | growth (IGROV1 ovarian): 24.9% | growth (OVCAR-3 ovarian): 84.8% | growth (HS 578T breast): 90.3% | growth (NCI/ADR-RES ovarian): 90.8% | growth (T-47D breast): 113% | growth (BT-549 breast): 79.2% | growth (MDA-MB-435 melanoma): 85.6% | growth (SW-620 colon): 108% | growth (MCF7 breast): 84.7% | growth (HCT-116 colon): 89.5% | growth (HCC-2998 colon): 95.9% | growth (KM12 colon): 110%

O=C(c1ccc(F)cc1)C1CCN(CCn2c(=O)[nH]c3ccccc3c2=O)CC1
growth (SR leukemia): 99.9% | growth (RPMI-8226 leukemia): 104% | growth (OVCAR-8 ovarian): 103% | growth (OVCAR-5 ovarian): 99.9% | growth (OVCAR-4 ovarian): 109% | growth (SK-OV-3 ovarian): 102% | growth (IGROV1 ovarian): 111% | growth (OVCAR-3 ovarian): 96.9% | growth (HS 578T breast): 108% | growth (NCI/ADR-RES ovarian): 102% | growth (T-47D breast): 102% | growth (BT-549 breast): 107% | growth (MDA-MB-435 melanoma): 104% | growth (SW-620 colon): 102% | growth (MCF7 breast): 97.6% | growth (HCT-116 colon): 110% | growth (HCC-2998 colon): 105% | growth (KM12 colon): 104%

O=C(NCCN1CCOCC1)c1cncnc1Nc1ccc2c(ccn2Cc2ccccn2)c1
growth (SR leukemia): 111% | growth (RPMI-8226 leukemia): 106% | growth (OVCAR-8 ovarian): 102% | growth (OVCAR-5 ovarian): 100% | growth (OVCAR-4 ovarian): 106% | growth (SK-OV-3 ovarian): 95.4% | growth (IGROV1 ovarian): 106% | growth (OVCAR-3 ovarian): 113% | growth (HS 578T breast): 103% | growth (NCI/ADR-RES ovarian): 104% | growth (T-47D breast): 98.3% | growth (BT-549 breast): 102% | growth (MDA-MB-435 melanoma): 99.9% | growth (SW-620 colon): 98% | growth (MCF7 breast): 97.8% | growth (HCT-116 colon): 105% | growth (HCC-2998 colon): 100% | growth (KM12 colon): 107%

C/C=C(/C)C(=O)O[C@@H]1CC(C)(C)CC2C34OC(=O)[C@@]21CC[C@@]3(C)[C@]1(C)CCC2C(C)(C)C(=O)CC[C@]2(C)C1C[C@@H]4O (stereo partly drawn)
growth (SR leukemia): 28.5% | growth (RPMI-8226 leukemia): 26.2% | growth (OVCAR-8 ovarian): 68.6% | growth (OVCAR-5 ovarian): 95.3% | growth (OVCAR-4 ovarian): 67.1% | growth (SK-OV-3 ovarian): 87.8% | growth (IGROV1 ovarian): 72.6% | growth (OVCAR-3 ovarian): 73.7% | growth (HS 578T breast): 78.3% | growth (NCI/ADR-RES ovarian): 77% | growth (T-47D breast): 46.8% | growth (BT-549 breast): 43.3% | growth (MDA-MB-435 melanoma): 70.9% | growth (SW-620 colon): 38.8% | growth (MCF7 breast): 66.7% | growth (HCT-116 colon): 29.5% | growth (HCC-2998 colon): 73.1% | growth (KM12 colon): 51.5%

CCOC(=O)c1cc(C(=O)c2cc(OC)cc(OC)c2)n2ncccc12
growth (SR leukemia): 32.3% | growth (RPMI-8226 leukemia): 28.9% | growth (OVCAR-8 ovarian): 38.2% | growth (OVCAR-5 ovarian): 92.2% | growth (OVCAR-4 ovarian): 71.4% | growth (SK-OV-3 ovarian): 19.6% | growth (IGROV1 ovarian): 56.4% | growth (OVCAR-3 ovarian): 0.928% (active) | growth (HS 578T breast): 31.5% | growth (NCI/ADR-RES ovarian): 7.11% (active) | growth (T-47D breast): 32.9% | growth (BT-549 breast): 18.4% | growth (MDA-MB-435 melanoma): 1.18% (active) | growth (SW-620 colon): 18.4% | growth (MCF7 breast): 24.8% | growth (HCT-116 colon): 13.5% | growth (HCC-2998 colon): 66.7% | growth (KM12 colon): 27.8%

COc1ccc(-c2nc(SCCC(C)C)nc(N/N=C(/C)c3ccc(N)cc3)c2C#N)cc1
growth (SR leukemia): 90.2% | growth (RPMI-8226 leukemia): 93.3% | growth (OVCAR-8 ovarian): 92.7% | growth (OVCAR-5 ovarian): 93.7% | growth (OVCAR-4 ovarian): 101% | growth (SK-OV-3 ovarian): 89% | growth (IGROV1 ovarian): 79% | growth (OVCAR-3 ovarian): 99.2% | growth (HS 578T breast): 92.4% | growth (NCI/ADR-RES ovarian): 93.6% | growth (T-47D breast): 85% | growth (BT-549 breast): 96.7% | growth (MDA-MB-435 melanoma): 104% | growth (SW-620 colon): 95.2% | growth (MCF7 breast): 86.1% | growth (HCT-116 colon): 94.3% | growth (KM12 colon): 92.1%
